Molecules are shown by their SMILES. Inconclusive results are not listed. Activity calls are given as the source filed them. Calls follow the shape of the dose curve; as a rule, active = well fitted curve in the direction sought with a large enough effect; inconclusive = small, poorly fitted or top-dose-only effect, or another doubt; inactive = no such curve, though single readings can be large or run the other way.

For this assay, the target named is Runt-related transcription factor 1 (Homo sapiens) + Core-binding factor subunit beta (Homo sapiens) (UniProt Q01196+Q13951). Nature of the assay: qHTS Assay for Compounds Blocking the Interaction Between CBF-beta and RUNX1 for the Treatment of Acute Myeloid Leukemia: SAR for Probe. As to conditions: AlphaScreen CBFb-His/RUNX1-biotin binding, biochemical. The text has this:
NIH Chemical Genomics Center [NCGC] NIH Molecular Libraries Probe Production centers Network [MLPCN] MLPCN Grant: X01MH083259-01 Assay Submitter (PI): Paul Liu NCGC Assay Overview: Core Binding Factor (CBF) abnormalities are associated with 20-25% of all acute myeloid leukemias (AML), of which 5-10% are further sub classified as acute myelomonocytic leukemia with eosinophilia, also known as M4Eo in the FAB classification scheme. This subtype of leukemia is usually associated with chromosome 16 inversion (p13:q22). Chromosome 16 inversion results in formation of the fusion oncogene CBFB-MYH11, which encodes the fusion protein CBF-beta-SMMHC. […] It has been hypothesized that the interference of CBF-beta and RUNX1 binding could have therapeutic implications for patients with CBF mediated leukemias. […]
NCGC Assay Protocol Summary: Step, Parameter, Description (1) Reagent, 3 uL CBFb-His/RUNX1-biotin mix incubated together for 20 minutes at room temperature (30 nM each) (2) Compound or control, 23 nL compound stock solution (3) Incubation, 15 minutes at Room temperature (4) Reagent, 1 uL 50 ng each of beads (Nickel beads and streptavidin beads) (5) Incubation, 90 minutes at Room temperature (6) Detection, […], Envision reader in AlphaScreenTM mode Keywords: MLSMR, MLPCN, NIH Roadmap, qHTS, NCGC, Core binding factor, CBF, CBF-beta, Acute myeloid leukemia
In general terms: In qHTS, concentration-response curves come from the screen itself.

Runt-related transcription factor 1 (Homo sapiens) + Core-binding factor subunit beta (Homo sapiens), sequence (Q01196 whole entry, looked up): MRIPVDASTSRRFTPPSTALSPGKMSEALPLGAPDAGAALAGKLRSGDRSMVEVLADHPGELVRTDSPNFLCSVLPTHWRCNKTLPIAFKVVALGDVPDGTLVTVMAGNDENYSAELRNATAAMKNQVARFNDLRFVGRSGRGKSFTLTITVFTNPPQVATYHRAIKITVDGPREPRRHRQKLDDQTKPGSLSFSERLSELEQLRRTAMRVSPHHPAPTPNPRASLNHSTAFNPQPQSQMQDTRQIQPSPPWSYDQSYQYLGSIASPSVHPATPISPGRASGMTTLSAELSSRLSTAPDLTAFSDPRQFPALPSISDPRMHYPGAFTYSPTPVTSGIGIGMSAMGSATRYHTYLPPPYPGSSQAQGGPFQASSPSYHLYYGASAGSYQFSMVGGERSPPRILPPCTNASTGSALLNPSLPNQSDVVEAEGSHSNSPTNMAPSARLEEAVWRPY
Runt-related transcription factor 1 (Homo sapiens) + Core-binding factor subunit beta (Homo sapiens), sequence (Q13951 whole entry, looked up): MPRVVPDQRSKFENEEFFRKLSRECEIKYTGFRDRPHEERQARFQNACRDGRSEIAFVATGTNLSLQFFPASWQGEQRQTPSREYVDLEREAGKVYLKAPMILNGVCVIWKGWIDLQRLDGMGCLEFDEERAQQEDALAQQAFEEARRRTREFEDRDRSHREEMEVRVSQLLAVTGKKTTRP

As to `CN1C(=O)CN=C(c2ccc[nH]2)c2cc(Cl)ccc21` (tested in a mixture with another compound), the Potency is 109 µM (active). As for `CCN(CC)CCN1C(=O)CN=C(c2ccccn2)c2cc(Cl)ccc21`, the figure is 21.7 µM (active).

For the origin of these results see PubChem BioAssay AID504386 (National Center for Advancing Translational Sciences (NCATS), 2011).
